Screen size: about 5,500 compounds; about 2,000 (36%) were called active. Inconclusive results (about 18%) are left out. No stated cut-off is given here; in the data, active means normalized growth mostly below about 0.91 (no sharp cut-off); inconclusive means no clear call, values can overlap the other calls; inactive means mostly above about 0.92. The list shows a part of the results.
Assay: chemical genetic growth profiling, strain panel (AID 1159580);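 further: tested at 20 µM; growth read once vehicle control cultures reached saturation at 30 °C; 1 = growth at the plate median or of vehicle wells; lower values mean less growth of the strain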
Conditions: growth OD

Measured: normalized growth

CC(C)N(C(=O)CCl)c1ccccc1
active: S. cerevisiae deletion strains, locus YLR357W, strain rsc2, active compounds read low 1.18 [resistant] | S. cerevisiae deletion strains, locus YLR418C, strain cdc73, active compounds read low 0.798 | S. cerevisiae deletion strains, locus YMR125W, strain sto1, active compounds read low 1.16 [resistant]
inactive: S. cerevisiae deletion strains, locus YJR043C, strain POL32, active compounds read low 1.03 | S. cerevisiae deletion strains, locus YJR075W, strain HOC1, active compounds read low 1.04 | S. cerevisiae deletion strains, locus YKL009W, strain mrt4, active compounds read low 1.02 | S. cerevisiae deletion strains, locus YKL068W, active compounds read low 1.04 | S. cerevisiae deletion strains, locus YKL085W, strain MDH1 (second series), active compounds read low 1.03 | S. cerevisiae deletion strains, locus YKL085W, strain MDH1, active compounds read low 1.03 | S. cerevisiae deletion strains, locus YKL160W, strain elf1, active compounds read low 0.974 | S. cerevisiae deletion strains, locus YKL190W, strain CNB1, active compounds read low 1.03 | S. cerevisiae deletion strains, locus YKR001C, strain vps1, active compounds read low 1.07 | S. cerevisiae deletion strains, locus YKR026C, strain gcn3, active compounds read low 1.01 | S. cerevisiae deletion strains, locus YKR091W, strain srl3, active compounds read low 1.01 | S. cerevisiae deletion strains, locus YLL001W, strain dnm1, active compounds read low 0.992 | S. cerevisiae deletion strains, locus YLL026W, active compounds read low 1.01 | S. cerevisiae deletion strains, locus YLL041C, strain sdh2, active compounds read low 1.02 | S. cerevisiae deletion strains, locus YLR027C, strain aat2, active compounds read low 1.01 | S. cerevisiae deletion strains, locus YLR039C, strain RIC1, active compounds read low 1.2 | S. cerevisiae deletion strains, locus YLR058C, strain SHM2, active compounds read low 1.03 | S. cerevisiae deletion strains, locus YLR102C, strain apc9, active compounds read low 1 | S. cerevisiae deletion strains, locus YLR221C, strain rsa3, active compounds read low 1 | S. cerevisiae deletion strains, locus YLR258W, strain gsy2, active compounds read low 0.978 | S. cerevisiae deletion strains, locus YLR262C, strain YPT6 (second series), active compounds read low 1.14 | S. cerevisiae deletion strains, locus YLR262C, strain YPT6, active compounds read low 1.21 | S. cerevisiae deletion strains, locus YLR268W, strain sec22, active compounds read low 1.02 | S. cerevisiae deletion strains, locus YLR320W, strain mms22, active compounds read low 0.97 | S. cerevisiae deletion strains, locus YLR330W, strain CHS5, active compounds read low 1.02 | S. cerevisiae deletion strains, locus YLR342W, strain FKS1 (second series), active compounds read low 0.989 | S. cerevisiae deletion strains, locus YLR342W, strain FKS1, active compounds read low 1.03 | S. cerevisiae deletion strains, locus YLR370C, strain arc18, active compounds read low 1.03 | S. cerevisiae deletion strains, locus YLR371W, strain rom2, active compounds read low 1.01 | S. cerevisiae deletion strains, locus YLR384C, strain iki3, active compounds read low 1.01 | S. cerevisiae deletion strains, locus YML016C, strain PPZ1, active compounds read low 0.996 | S. cerevisiae deletion strains, locus YML032C, strain rad52, active compounds read low 1.01 | S. cerevisiae deletion strains, locus YML120C, strain ndi1, active compounds read low 0.986 | S. cerevisiae deletion strains, locus YML124C, strain tub3, active compounds read low 1.02 | S. cerevisiae deletion strains, locus YMR058W, strain fet3, active compounds read low 1 | S. cerevisiae deletion strains, locus YMR078C, strain ctf18, active compounds read low 1.01 | S. cerevisiae deletion strains, locus YMR129W, active compounds read low 1.01 | S. cerevisiae deletion strains, locus YMR205C, strain PFK2, active compounds read low 0.919 | S. cerevisiae deletion strains, locus YMR223W, strain ubp8, active compounds read low 1.02 | S. cerevisiae deletion strains, locus YMR231W, strain pep5, active compounds read low 0.992 | S. cerevisiae deletion strains, locus YMR263W, strain SAP30, active compounds read low 1.04 | S. cerevisiae deletion strains, locus YMR307W, strain GAS1, active compounds read low 0.99 | S. cerevisiae deletion strains, locus YNL067W, strain RPL9B, active compounds read low 1.04 | S. cerevisiae deletion strains, locus YNL071W, strain lat1, active compounds read low 0.922 | S. cerevisiae deletion strains, locus YNL128W, strain TEP1, active compounds read low 1.03 | S. cerevisiae deletion strains, locus YNL153C, strain GIM3, active compounds read low 1.03 | S. cerevisiae deletion strains, locus YNL209W, strain ssb2, active compounds read low 1.01 | S. cerevisiae deletion strains, locus YNL233W, strain BNI4, active compounds read low 1.03 | S. cerevisiae deletion strains, locus YNL248C, strain rpa49, active compounds read low 0.992 | S. cerevisiae deletion strains, locus YNL250W, strain rad50, active compounds read low 1.03 | S. cerevisiae deletion strains, locus YNL271C, strain bni1, active compounds read low 1.02 | S. cerevisiae deletion strains, locus YNL298W, strain CLA4, active compounds read low 1.03 | S. cerevisiae deletion strains, locus YNL307C, strain MCK1, active compounds read low 0.981 | S. cerevisiae deletion strains, locus YNL322C, strain KRE1 (second series), active compounds read low 1.04 | S. cerevisiae deletion strains, locus YNL322C, strain KRE1, active compounds read low 1.04 | S. cerevisiae deletion strains, locus YNR049C, strain mso1, active compounds read low 1.02 | S. cerevisiae deletion strains, locus YNR052C, strain pop2, active compounds read low 1.02 | S. cerevisiae deletion strains, locus YOL006C, strain TOP1, active compounds read low 1 | S. cerevisiae deletion strains, locus YOL012C, strain htz1 0.89 | S. cerevisiae deletion strains, locus YOL147C, strain pex11, active compounds read low 1 | S. cerevisiae deletion strains, locus YOR001W, strain rrp6, active compounds read low 0.983 | S. cerevisiae deletion strains, locus YOR061W, strain CKA2, active compounds read low 1.03 | S. cerevisiae deletion strains, locus YOR069W, strain VPS5, active compounds read low 1.01 | S. cerevisiae deletion strains, locus YOR070C, strain gyp1, active compounds read low 1.01 | S. cerevisiae deletion strains, locus YOR080W, strain dia2, active compounds read low 1.03 | S. cerevisiae deletion strains, locus YOR083W, strain WHI5, active compounds read low 0.976 | S. cerevisiae deletion strains, locus YOR106W, strain vam3, active compounds read low 0.958 | S. cerevisiae deletion strains, locus YOR136W, strain idh2, active compounds read low 1 | S. cerevisiae deletion strains, locus YOR144C, strain elg1, active compounds read low 1.02 | S. cerevisiae deletion strains, locus YOR184W, strain ser1, active compounds read low 1 | S. cerevisiae deletion strains, locus YOR265W, strain rbl2, active compounds read low 1.04 | S. cerevisiae deletion strains, locus YOR270C, strain vph1, active compounds read low 0.865 | S. cerevisiae deletion strains, locus YOR290C, strain snf2, active compounds read low 0.928 | S. cerevisiae deletion strains, locus YOR316C, strain cot1, active compounds read low 1.01 | S. cerevisiae deletion strains, locus YPL051W, strain arl3, active compounds read low 0.987 | S. cerevisiae deletion strains, locus YPL055C, strain LGE1, active compounds read low 1.03 | S. cerevisiae deletion strains, locus YPL078C, strain atp4, active compounds read low 0.973 | S. cerevisiae deletion strains, locus YPL106C, strain sse1, active compounds read low 1.14 | S. cerevisiae deletion strains, locus YPL240C, strain hsp82, active compounds read low 1 | S. cerevisiae deletion strains, locus YPL241C, strain CIN2, active compounds read low 1.02 | S. cerevisiae deletion strains, locus YPR119W, strain clb2, active compounds read low 1.01 | S. cerevisiae deletion strains, locus YPR141C, strain kar3, active compounds read low 1.03 | S. cerevisiae deletion strains, locus YPR163C, strain tif3, active compounds read low 1.03 | S. cerevisiae deletion strains, locus YPR167C, strain met16, active compounds read low 1.02 | S. cerevisiae deletion strains, strain wtn01, active compounds read low 1.02 | S. cerevisiae strains, strain wild type, active compounds read low 1.03

— PubChem BioAssay AID1159580 (chemical genetic matrix, 2015)
